Hit rate of the full screen: of about 290,000 compounds, about 27,000 (9.3%) were called active. Many of the other results were omitted from the sample, so actives are more common in it than they were. Values without a mark were called inactive. Rule as the data show it: active = inhibition mostly above about 28% (no sharp cut-off); inactive = mostly below about 43%.
Test: A qHTS for Small Molecule Inhibitors of Shiga Toxin; also: 0% is about no effect
Settings: Vero cells, Shiga toxin protein synthesis inhibition reporter; at 38.7 µM, hits give high values

| SMILES | inhibition |
| --- | --- |
| Cc1cccc(C(=O)NCCCN(C)CCCNC(=O)c2cccc(C)c2)c1 | -6.03% |
| COc1cccc(C2CC(c3ccccc3)=NN2S(=O)(=O)c2ccccc2)c1OC (stereo not given) | -3.39% |
| O=S(=O)(c1ccc2c(c1)OCCCO2)N1CCN(S(=O)(=O)c2c(F)cccc2F)CC1 | -5.98% |
| Cc1ccc2cc(C#N)c(SCC(=O)NCC3CCCO3)nc2c1C (stereo not given) | -7.12% |
| O=C(NCCOCc1ccc(Cl)cc1)c1ncn[nH]1 | 10.4% |
| COc1ccc2nc(Nc3nc4cc5c(cc4s3)OCCO5)sc2c1 | 46.4% (active) |
| COc1cc(OC)c(NC(=O)C2CCCN2C(=O)OCc2ccccc2)cc1Cl (stereo not given) | -6.5% |
| Cc1nn(CCOc2ccccc2)c(=O)n1-c1ccccc1F | 72.3% (active) |
| Cn1c(=O)oc2cc(S(=O)(=O)NCCC(=O)NCc3ccccc3Cl)ccc21 | -2.59% |
| CC(=O)N1c2ccc(S(=O)(=O)N(C)CC(=O)N(C)Cc3ccccc3)cc2CC1C (stereo not given) | -1.97% |
| COc1ccc(NC(=O)c2ccccc2[N+](=O)[O-])cc1OC | 9.2% |
| O=C(NCc1ccncc1)C1CCN(C(=O)c2cccc(Cl)c2)CC1 | 4.24% |
| CCc1nnc(NC(=O)CCCSc2nc3ccccc3[nH]2)s1 | 13.8% |
| O=C(Nc1nnc(CCc2ccccc2)s1)C1CCCO1 (stereo not given) | 39.5% |
| COc1ccc2nc(/N=C(\N)NC(=O)Nc3ccccc3)nc(C)c2c1 | 69.1% |
| C=CCOc1ccc(/C=C/C(=O)OCC(=O)NC2CCCCCC2)cc1 | 1.6% |
| Cc1ccccc1NC(=O)CCNS(=O)(=O)c1ccc2[nH]c(=O)oc2c1 | -2.35% |
| COc1ccc(-c2nn(-c3ccccc3)cc2/C=C2/SC(=S)N(CCCC(=O)O)C2=O)c(C)c1 | -11.2% |
| CC(O)c1ccc(OCCN(C)c2ccccn2)cc1 (stereo not given) | 87.4% (active) |
| O=C(Nc1ccc(Cl)cn1)c1cnn2cccnc12 | 85.1% (active) |
| Cc1cccc(NC(=O)CSc2nc3[nH]ncc3c(=O)[nH]2)c1 | -11.6% |
| C/C(=N/OC(=O)c1cccc(C(F)(F)F)c1)c1cnccn1 | -18.2% |
| Cn1c(CCN2CCCCCC2)nc2cc(NC(=O)Nc3ccccc3)ccc21 | 73.3% (active) |
| Cc1n[nH]c(=O)n1-c1ccc(Oc2ccccc2)cc1 | 32% (active) |
| COc1ccc(C/C(C)=N/NC(=O)c2cc(C)oc2C)cc1 | 39.4% (active) |

| SMILES | inhibition |
| --- | --- |
| COc1ccc(CCNC(=O)CCNS(=O)(=O)c2cc(Br)cnc2N)cc1OC | -6.21% |
| CCN1C(=O)/C(=c2\s/c(=C3\Sc4ccccc4N3C)c(=O)n2C)N(C)C1=S | 40.9% (active) |
| O=C(c1c(F)cccc1Cl)N1CCN(S(=O)(=O)c2ccc3c(c2)OCCCO3)CC1 | -6.3% |
| COc1ccc(-c2nc3ccccc3n2CCC(C)C)cc1OC | -2.89% |
| Cc1c(NC(=O)Nc2ccccc2)cccc1[N+](=O)[O-] | -38.1% |
| Cc1cccc(-c2noc(-c3ccc(F)cc3)n2)c1 | 152% (active) |
| O=S(=O)(NCCc1csc(-c2ccccc2)n1)c1cccnc1 | 129% (active) |
| O=C(NCc1cccnc1)c1cccc(-c2cc3ccccc3oc2=O)c1 | 13.7% |
| CC(NCc1cccs1)C(=O)Nc1cc(Cl)cc(Cl)c1 (stereo not given) | 24.3% |
| Cc1cc(Cl)c2oc(C(=O)N3CCC(O)(c4ccccc4)CC3)c(C)c2c1 | 18.3% |
| O=C(N/N=C/c1cccc([N+](=O)[O-])c1)c1ccncc1 | 22.3% |
| COc1ccc(NS(=O)(=O)c2ccc(NC(C)=O)cc2)cc1OC | -6.59% |
| Cc1ccc(-c2nc3ccccc3[nH]c2=O)cc1 | 21.4% |
| CCC(C)(C)NC(=O)CN(C(=O)CCC(=O)Nc1nccs1)c1ccc2c(c1)OCO2 | -6.38% |
| CC(C)(C)c1csc(NC2=NS(=O)(=O)c3ccccc32)n1 | 97.3% (active) |
| COCCc1nn2c(=O)cc(COC(=O)c3cc(OC)c(OC)c(OC)c3)nc2s1 | -8.18% |
| CCNC(=O)CC1C(=O)N(c2ccc(OC)cc2)C(=O)N1CCOC (stereo not given) | -7.39% |
| Cc1ccc(-c2cn(S(=O)(=O)c3cccc([N+](=O)[O-])c3)nc2N)cc1 | 13.5% |
| COc1ccccc1CSc1ncc(-c2ccc([N+](=O)[O-])cc2)[nH]1 | 54.5% (active) |
| COc1cc2c(cc1/C=C1/NC(=O)N(c3ccccc3)C1=O)OCO2 | 24.2% |
| C=Cn1cc[n+](CC(=O)c2ccc(OC)c(OC)c2)c1 | -7.58% |
| COC(=O)c1cccc(N(C(=O)c2ccco2)C(C(=O)NC2CCCC2)c2ccco2)c1 (stereo not given) | -1.98% |
| CCN(CC)C(=O)C(=O)c1cn(CC(=O)NCc2ccc3c(c2)OCO3)c2ccccc12 | -11.5% |
| COc1ccc(SC[C@H](Cc2ccccc2)N2CCN(CCc3ccccc3)CCC2=O)cc1 | -7.36% |
| CC(=O)c1nn(-c2cccc(C(F)(F)F)c2)c(=O)[nH]c1=O | 21.6% |

| SMILES | inhibition |
| --- | --- |
| CCCCCCn1cc(C(=O)O)c(=O)c2cc(F)c(N3CCCCC3)cc21 | 33.7% |
| COc1ccc(NS(=O)(=O)c2cccc3nsnc23)cc1Cl | -3.74% |
| CCOc1ccc(-n2c(N)c(C(=O)NCC3CCCO3)sc2=S)cc1 (stereo not given) | -14.3% |
| Cc1ccc(N2C(=O)CC(NCc3ccc4c(c3)OCO4)C2=O)cc1Cl (stereo not given) | 110% (active) |
| Cc1cccc(OCC(=O)NC2CC(C)(C)NC(C)(C)C2)c1 | 1.98% |
| O=C(c1cc(-c2ccc(O)cc2)on1)N1CCOCC1 | 62% (active) |
| Cc1cc(=O)oc2c1ccc1ccccc12 | 17.1% |
| COCCN(C(=O)CCC(=O)Nc1nccs1)C(C(=O)NCCC(C)C)c1ccc(F)cc1 (stereo not given) | -13.9% |
| CC(C)(C)NC(=O)NC(=O)COC(=O)C1c2ccccc2Oc2ccccc21 | -5.17% |
| O=C(Cn1cnc([N+](=O)[O-])n1)NCCc1ccccc1 | 17.3% (active) |
| Cc1ccc(S(=O)(=O)N2CCN=C2SCc2c(F)cccc2Cl)cc1 | -2.63% |
| O=C(C(=O)N1CCc2ccccc2C1)N1CCc2ccccc2C1 | 8.23% |
| O=C(CN1C(=O)c2ccccc2C1=O)NCc1ccc(C(=O)O)cc1 | 5.13% |
| COc1ccc(S(=O)(=O)N(C)CC(=O)NCCCN2CCOCC2)cc1Cl | -12.5% |
| Fc1cccc2ncnc(OCc3ccccc3)c12 | 5.51% |
| O=S(=O)(c1cccc(-c2cn3ccccc3n2)c1)N1CCCC1 | 16.7% |
| CC(NC(=O)C(=O)NN=C1CCC(C(C)(C)C)CC1)c1ccccc1 (stereo not given) | -9.73% |
| O=C(CN1CCN(c2ccc(Cl)cc2)CC1)c1ccccc1 | 12.6% |
| CC(=O)c1cccc(S(=O)(=O)N2CCC(n3nnc4cc(F)ccc43)CC2)c1 | 7.77% |
| COc1cccc2cc(C(=O)NCc3ccc(C)cc3)c(=N)oc12 | 15.9% |
| Cc1cc(=O)n2nc(N3CCCC(C(=O)NCc4cccc(Cl)c4)C3)sc2n1 (stereo not given) | 10.1% |
| Cn1c(CNc2nc(-c3ccccc3)cs2)nnc1SCC(=O)c1ccccc1 | -0.789% |
| CC(C)=CCc1c(O)c(CC=C(C)C)c2occ(-c3ccc(O)cc3)c(=O)c2c1O | 46.6% (active) |
| Cc1ccc(S(=O)(=O)NC(=O)c2cccc(C)c2)cc1 | 18.1% |
| Cc1ccc(S(=O)(=O)N2CCN(C(=O)N3CCOCC3)CC2)c(C)c1 | -2.32% |

| SMILES | inhibition |
| --- | --- |
| CCCCCC(O)(CCN1CCCCC1)c1ccccc1 (stereo not given) | -8.74% |
| O=C(Nc1nc(-c2ccc3c(c2)OCO3)cs1)c1ccncc1 | 42.9% |
| O=C(c1c(Cl)cccc1Cl)N1CCN(c2cccc3[nH]ccc23)CC1 | -6.91% |
| CNC[C@H](CC1CCCCC1)NC[C@H](NCCC1CCCC1)[C@H](C)O | -0.811% |
| CC(C)C(=O)Nc1cccc(NC(=O)c2ccc([N+](=O)[O-])cc2Cl)c1 | 16.6% |
| O=C1Nc2cc(C(=O)N3CCN(c4ccc(F)cc4)CC3)ccc2NC1CSCc1cccc(F)c1 (stereo not given) | -13.8% |
| O=S(=O)(O)c1nc2ccccc2n1Cc1ccc(Cl)cc1Cl | -6.41% |
| COc1ccc(-c2csc(NC3OC(=O)c4ccccc43)n2)cc1 (stereo not given) | 41.6% (active) |
| Cc1cc(C)cc(NC(=O)NCc2ccccn2)c1 | -1.91% |
| O=S(=O)(c1ccccc1)N(Cc1cccc(F)c1)c1ccccc1 | -4.98% |
| O=C1NC(c2ccncc2)Nc2sc3c(c21)CCCC3 (stereo not given) | 64.1% (active) |
| CCn1nnnc1SCC(=O)c1ccc(C)cc1C | 77.4% (active) |
| Cc1nonc1C1CCCN1C(=O)c1cc(COc2cccc(C(F)(F)F)c2)on1 (stereo not given) | 23.7% |
| CC(=O)N1c2ccc(S(=O)(=O)NCCC(=O)N(C)C3CCCCC3)cc2CC1C (stereo not given) | 2.29% |
| CC(C)Nc1nnc(SCC(=O)/C=C2\N(C)c3ccccc3C2(C)C)s1 | 13.3% |
| CCN1CCN(c2ccc(S(=O)(=O)N3CCCCC3)cc2NC(=O)Cc2c(Cl)cccc2Cl)CC1 | 42.5% (active) |
| CCOC(=O)c1c(S(=O)(=O)Nc2cccc(Cl)c2)c(C)n(C)c1C | -10.6% |
| COc1ccccc1Oc1ccc(N2CC(C(=O)OCC(=O)c3ccc(F)cc3)CC2=O)cc1 (stereo not given) | 7.33% |
| Cc1ccc2nc(-c3ccncc3)cc(C(=O)Nc3ccc4c(c3)OCCO4)c2c1 | 9.13% |
| CCN(CC)c1ccc(/C=N/NC(=O)CNC(=O)c2cccs2)cc1 | 42.1% (active) |
| CN(C)/C(=N\OC(=O)c1ccccc1)c1nonc1N | -8.6% |
| O=C(Nc1ccc(Sc2ccc(Br)cc2)cc1)c1ccco1 | 60.3% (active) |
| COc1cc(C(=O)N[C@@H](C)C(=O)NCc2ccco2)cc(OC)c1OC | -3.33% |
| Cc1ccc2nc(-c3ccncc3)cc(C(=O)Nc3ccncc3)c2c1 | 11.4% |
| CCOC(=O)CSc1nnc(NC(=O)C2CC(=O)N(c3ccc(F)cc3)C2)s1 (stereo not given) | -11.5% |
